Assay results taken from PubChem BioAssay (NCATS).
Values without a mark were called inactive. Results filed as inconclusive are left out. Active and inactive are the calls of the source. The call rests on the fitted dose curve; in most records, active means well fitted curve in the direction sought with a large enough effect; inconclusive means small, poorly fitted or top-dose-only effect, or another doubt; inactive means no such curve, though single readings can be large; an effect the other way counts as inactive or inconclusive.

Target: Cytochrome P450 2C9 (Homo sapiens) (UniProt P11712)
Sequence (P11712 whole entry, looked up): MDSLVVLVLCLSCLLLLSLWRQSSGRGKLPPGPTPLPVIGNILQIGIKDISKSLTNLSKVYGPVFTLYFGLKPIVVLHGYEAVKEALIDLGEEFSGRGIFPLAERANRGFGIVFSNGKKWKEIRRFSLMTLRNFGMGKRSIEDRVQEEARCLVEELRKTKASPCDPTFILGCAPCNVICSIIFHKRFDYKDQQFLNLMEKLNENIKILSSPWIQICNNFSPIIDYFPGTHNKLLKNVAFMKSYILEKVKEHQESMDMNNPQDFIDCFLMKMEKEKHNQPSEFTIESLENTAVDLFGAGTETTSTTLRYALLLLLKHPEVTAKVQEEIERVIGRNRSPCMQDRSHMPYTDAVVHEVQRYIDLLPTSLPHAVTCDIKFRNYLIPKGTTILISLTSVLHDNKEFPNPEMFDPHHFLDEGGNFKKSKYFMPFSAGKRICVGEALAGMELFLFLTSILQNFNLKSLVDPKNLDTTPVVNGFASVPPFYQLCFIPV
Assay: qHTS Assay for Inhibitors and Substrates of Cytochrome P450 2C9 (AID 883); further: nearly all actives have a fitted effect of over 60% in size; further: potency means the concentration at half of the fitted maximal effect; on activity change, negative = inhibition: on the % scale 0 is the no-effect control and ±100 the full control effect
Settings: recombinant CYP2C9, luciferin-H luminescence, 60 min; series mostly up to 11.4 µM; activity change, negative = inhibition: at the top concentration
Summary of the method: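 Turnover of Luciferin-H (100uM, KM) by 10nM human CYP2C9 was measured over 60 min at 37C with NADPH regeneration; inhibitors and some substrates reduce luminescence. Data normalized to sulphaphenazole 57uM.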

Which “activity change, negative = inhibition” value does the source give for `CC(C)[C@@H]1OC(=O)C=CC=CC=CC=CC=CC[C@@H](O)[C@H](C)[C@@H](O)C[C@H](O)C[C@H](O)C[C@H](O)C[C@H](O)C[C@H](O)C[C@H](O)C=C[C@@H]1C` here?
Its value is 1.45%.

With `Nc1[nH]c(=S)[nH]c(=O)c1N=Nc1c(Br)cc(S(N)(=O)=O)cc1Br` as the compound, how does the “activity change, negative = inhibition” value read?
The value was 276%.

For `O=C(O)c1ccc(SSc2ccc(C(=O)O)cn2)nc1`, which Potency is on record?
Its Potency is 1.58 µM (active).

For `BrC(c1cccc2ccccc12)c1cccc2ccccc12`, which Potency is on record?
Its Potency is 3.16 µM (active).

Which Potency does the source give for `O=S(=O)(O)c1cc(O)c2c(N=Cc3ccccc3O)cc(S(=O)(=O)O)cc2c1` here?
Its Potency is 3.16 µM (active).

How did the Potency turn out when `N#C/C(=C\Nc1ccccn1)C(=O)c1ccco1` was run?
The Potency was 3.16 µM (active).

Target: Cytochrome P450 3A4 (Homo sapiens) (UniProt P08684)
Sequence (P08684 whole entry, looked up): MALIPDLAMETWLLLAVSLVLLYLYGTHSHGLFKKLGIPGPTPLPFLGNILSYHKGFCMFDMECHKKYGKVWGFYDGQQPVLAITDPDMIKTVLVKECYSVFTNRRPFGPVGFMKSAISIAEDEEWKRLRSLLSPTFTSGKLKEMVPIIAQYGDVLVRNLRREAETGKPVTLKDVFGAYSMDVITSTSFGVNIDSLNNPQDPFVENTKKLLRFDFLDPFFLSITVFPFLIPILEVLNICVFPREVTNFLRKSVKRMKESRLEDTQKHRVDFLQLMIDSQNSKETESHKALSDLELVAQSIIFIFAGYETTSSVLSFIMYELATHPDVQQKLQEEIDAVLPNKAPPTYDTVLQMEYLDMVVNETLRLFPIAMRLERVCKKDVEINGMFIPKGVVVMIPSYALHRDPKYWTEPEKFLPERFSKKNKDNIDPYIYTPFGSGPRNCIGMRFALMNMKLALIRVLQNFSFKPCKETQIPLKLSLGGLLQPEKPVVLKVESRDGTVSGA
Assay: qHTS Assay for Inhibitors and Substrates of Cytochrome P450 3A4 (AID 884); further: nearly all actives have a fitted effect of over 50% in size; further: potency means the concentration at half of the fitted maximal effect; on activity change, negative = inhibition: on the % scale 0 is the no-effect control and ±100 the full control effect
Settings: recombinant CYP3A4, Luciferin-PPXE luminescence; series mostly up to 57.1 µM; activity change, negative = inhibition: at the top concentration
Summary of the method: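 Luminescent readout of luciferin produced by CYP3A4 (20 nM) dealkylation of Luciferin-PPXE, 25 uM (its KM). NADPH-driven reaction ran 60 min at RT after 10 min compound preincubation; data scaled to 57 uM ketoconazole as 100% inhibition.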

Which Potency does the source give for `Cc1ccc(Nc2nnc(-c3ccc4c(c3)OCO4)o2)c(C)c1` here?
The Potency was 3.16 µM (active).

`CN[C@@H](c1ccncc1)[C@@H](NC)c1ccncc1` was tested. Which Potency did it give?
The Potency was 5.01 µM (active).

Which Potency does the source give for `Cc1cnc(CNc2nc(-c3cccnc3)nc3ccccc23)cn1` here?
Its Potency is 3.98 µM (active).

How did the Potency turn out when `C(=N/Nc1nnc2c(n1)[nH]c1ccccc12)/c1cccnc1` was run?
The Potency was 3.98 µM (active).

For `COc1ccc2c(c1)Cc1cc(N=[N+]([O-])c3ccc4c(c3)Cc3cc(OC)ccc3-4)ccc1-2`, which Potency is on record?
The Potency was 5.01 µM (active).

`Nc1nc(SC/C=C\c2ccccc2)c2[nH]cnc2n1` was tested. Which Potency did it give?
Its Potency is 2.51 µM (active).

How did the Potency turn out when `O=C(CC(=O)c1ccncc1)c1ccccc1` was run?
The Potency was 3.16 µM (active).

How did the Potency turn out when `O=c1oc2cc(N=Cc3ccc4c(c3)OCO4)ccc2c2ccccc12` was run?
Its Potency is 3.98 µM (active).

With `CSC1(SC2=NCCN2)SC2(NCCN2)S1` as the compound, how does the Potency read?
The Potency was 1.26 µM (active).

`O[C@@H](C1=C/C(=C\c2ccncc2)c2ccccc21)c1ccncc1` was tested. Which Potency did it give?
Its Potency is 0.794 µM (active).

With `Nc1nc(SCCc2ccccc2)c2[nH]cnc2n1` as the compound, how does the Potency read?
The Potency was 2.51 µM (active).

For `Nc1nc(SCc2ccccc2[N+](=O)[O-])c2[nH]cnc2n1`, which Potency is on record?
The Potency was 3.16 µM (active).

For `O=S(=O)(c1cnccc1N1CCN(CCO)CC1)N1CCCC1`, which Potency is on record?
The Potency was 3.98 µM (active).

Which Potency does the source give for `COc1ccc(Oc2ncc3nc(C)c(=O)n(-c4ccc(OC)cc4)c3n2)cc1` here?
The Potency was 3.98 µM (active).

Which Potency does the source give for `Cn1ncc2c(NCCc3ccccc3)nc(Cl)nc21` here?
Its Potency is 2 µM (active).

How did the Potency turn out when `C/C(=N/Nc1ccc2ccccc2n1)c1ccccc1O` was run?
The Potency was 3.16 µM (active).

`COc1ccc(C[C@@H]2C(=O)N[C@H](C)C(=O)N(C)[C@@H]3Cc4ccc(cc4)Oc4cc(ccc4O)C[C@H](C(=O)N[C@@H](C)C(=O)N[C@H](C)C(=O)N2C)N(C)C3=O)cc1` was tested. Which Potency did it give?
Its Potency is 3.98 µM (active).

For `Cc1ccc(S(=O)(=O)Nc2cc(=O)[nH]c3c2CCC3)cc1`, which Potency is on record?
Its Potency is 3.16 µM (active).

With `c1ccc(C[C@@H](Nc2cccnc2)c2ccccc2)cc1` as the compound, how does the Potency read?
Its Potency is 3.16 µM (active).

With `N=C(N)S[C@H]1c2ccccc2-c2cc([N+](=O)[O-])ccc21` as the compound, how does the Potency read?
The Potency was 5.01 µM (active).

Which Potency does the source give for `CC(C)(C)C(=O)[C@H]([C@@H](c1ccccc1)N1CCOCC1)N1CCOCC1` here?
Its Potency is 2.51 µM (active).

For `O=C(O)CCc1nc(-c2ccccc2-n2cccc2)no1`, which Potency is on record?
Its Potency is 2.51 µM (active).

How did the activity change, negative = inhibition turn out when `O=C(O)/C(=C\c1ccccc1)Cc1ccccc1` was run?
Its activity change, negative = inhibition is 30.2% [at 11.4 µM].

How did the Potency turn out when `Cn1c(=S)c2[nH]c(SCc3cccnc3)nc2n(C)c1=O` was run?
The Potency was 3.16 µM (active).

How did the Potency turn out when `CC(C)N1CCN(c2ccncc2S(=O)(=O)N2CCCCC2)CC1` was run?
Its Potency is 3.16 µM (active).

For `Cc1cc2c(cc1C)NC1=C(N2)O[C@H](c2c[nH]c3ccc(COc4ccccc4)cc23)C1=O`, which Potency is on record?
The Potency was 3.98 µM (active).

`COc1cc(Cl)c(CC(=O)c2c[nH]c3ccccc23)cc1OC` was tested. Which Potency did it give?
The Potency was 2.51 µM (active).

How did the Potency turn out when `Cc1ccc2c(c1)N[C@H](c1ccc(C(=O)O)cc1)c1cccn1-2` was run?
Its Potency is 0.0501 µM (active).

For `COc1ccc2c(Cl)cc(NC(=S)Nc3ccccc3)nc2c1`, which activity change, negative = inhibition is on record?
Its activity change, negative = inhibition is 67.2% [at 11.4 µM].

For `c1ccc2c(c1)-c1nc3ccccc3cc1[C@H]2N1CCOCC1`, which Potency is on record?
Its Potency is 2.51 µM (active).

How did the Potency turn out when `Nc1cccc(OCc2nc(N)nc(N)c2-c2ccc(Cl)cc2)c1` was run?
The Potency was 1.58 µM (active).

Which Potency does the source give for `CC1=C/C(=C(/c2ccc(O)c(C)c2)c2ccccc2C(=O)O)C=CC1=O` here?
The Potency was 1.58 µM (active).

`Cn1c(=O)c2[nH]c(CCCCc3nc4c([nH]3)c(=O)n(C)c(=S)n4C)nc2n(C)c1=S` was tested. Which Potency did it give?
The Potency was 1.26 µM (active).

Target: Cytochrome P450 3A4 (Homo sapiens) (UniProt P08684)
Assay: qHTS Assay for Activators of Cytochrome P450 3A4 (AID 885); further: nearly all actives have a fitted effect of over 65% in size
Settings: recombinant CYP3A4, Luciferin-PPXE luminescence, 60 min; series mostly up to 11.4 µM; activity change, positive = activation: at the top concentration
Summary of the method: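 Activators are scored by enhanced luminescence from CYP3A4 conversion of luciferin-PPXE (25uM, equal to KM) to luciferin, after 60 min at RT with an NADPH-regenerating system.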

`Cc1ccc(Nc2nnc(-c3ccc4c(c3)OCO4)o2)c(C)c1` was tested. Which “activity change, positive = activation” value did it give?
Its value is -80.3%.

`CN[C@@H](c1ccncc1)[C@@H](NC)c1ccncc1` was tested. Which “activity change, positive = activation” value did it give?
Its value is -68%.

For `Cc1cnc(CNc2nc(-c3cccnc3)nc3ccccc23)cn1`, which “activity change, positive = activation” value is on record?
The value was -91.7% [at 57.1 µM].

How did the “activity change, positive = activation” value turn out when `C(=N/Nc1nnc2c(n1)[nH]c1ccccc12)/c1cccnc1` was run?
Its value is -67%.

`COc1ccc2c(c1)Cc1cc(N=[N+]([O-])c3ccc4c(c3)Cc3cc(OC)ccc3-4)ccc1-2` was tested. Which “activity change, positive = activation” value did it give?
Its value is -60.9%.

`Nc1nc(SC/C=C\c2ccccc2)c2[nH]cnc2n1` was tested. Which “activity change, positive = activation” value did it give?
Its value is -82%.

Which “activity change, positive = activation” value does the source give for `O=C(CC(=O)c1ccncc1)c1ccccc1` here?
Its value is -78.7%.

With `O=c1oc2cc(N=Cc3ccc4c(c3)OCO4)ccc2c2ccccc12` as the compound, how does the “activity change, positive = activation” value read?
Its value is -101%.

With `CSC1(SC2=NCCN2)SC2(NCCN2)S1` as the compound, how does the “activity change, positive = activation” value read?
The value was -78.7%.

Which “activity change, positive = activation” value does the source give for `O[C@@H](C1=C/C(=C\c2ccncc2)c2ccccc21)c1ccncc1` here?
The value was -86.5%.

How did the “activity change, positive = activation” value turn out when `Nc1nc(SCCc2ccccc2)c2[nH]cnc2n1` was run?
Its value is -86%.

For `Nc1nc(SCc2ccccc2[N+](=O)[O-])c2[nH]cnc2n1`, which “activity change, positive = activation” value is on record?
The value was -101%.

`O=S(=O)(c1cnccc1N1CCN(CCO)CC1)N1CCCC1` was tested. Which “activity change, positive = activation” value did it give?
Its value is -62.4%.

`COc1ccc(Oc2ncc3nc(C)c(=O)n(-c4ccc(OC)cc4)c3n2)cc1` was tested. Which “activity change, positive = activation” value did it give?
The value was -98.2% [at 57.1 µM].

Which “activity change, positive = activation” value does the source give for `Cn1ncc2c(NCCc3ccccc3)nc(Cl)nc21` here?
The value was -71.9%.

`C/C(=N/Nc1ccc2ccccc2n1)c1ccccc1O` was tested. Which “activity change, positive = activation” value did it give?
Its value is -66.5%.

How did the “activity change, positive = activation” value turn out when `COc1ccc(C[C@@H]2C(=O)N[C@H](C)C(=O)N(C)[C@@H]3Cc4ccc(cc4)Oc4cc(ccc4O)C[C@H](C(=O)N[C@@H](C)C(=O)N[C@H](C)C(=O)N2C)N(C)C3=O)cc1` was run?
The value was -73.9%.

With `Cc1ccc(S(=O)(=O)Nc2cc(=O)[nH]c3c2CCC3)cc1` as the compound, how does the “activity change, positive = activation” value read?
The value was -62.2%.

With `c1ccc(C[C@@H](Nc2cccnc2)c2ccccc2)cc1` as the compound, how does the “activity change, positive = activation” value read?
The value was -82.1%.

`N=C(N)S[C@H]1c2ccccc2-c2cc([N+](=O)[O-])ccc21` was tested. Which “activity change, positive = activation” value did it give?
Its value is -65.1%.

For `CC(C)(C)C(=O)[C@H]([C@@H](c1ccccc1)N1CCOCC1)N1CCOCC1`, which “activity change, positive = activation” value is on record?
The value was -80.4%.

Which “activity change, positive = activation” value does the source give for `O=C(O)CCc1nc(-c2ccccc2-n2cccc2)no1` here?
The value was -97.2%.

For `Cn1c(=S)c2[nH]c(SCc3cccnc3)nc2n(C)c1=O`, which “activity change, positive = activation” value is on record?
Its value is -72.1%.

How did the “activity change, positive = activation” value turn out when `CC(C)N1CCN(c2ccncc2S(=O)(=O)N2CCCCC2)CC1` was run?
The value was -81.8%.

For `Cc1cc2c(cc1C)NC1=C(N2)O[C@H](c2c[nH]c3ccc(COc4ccccc4)cc23)C1=O`, which “activity change, positive = activation” value is on record?
The value was -64%.

Which “activity change, positive = activation” value does the source give for `COc1cc(Cl)c(CC(=O)c2c[nH]c3ccccc23)cc1OC` here?
The value was -93.9%.

Which “activity change, positive = activation” value does the source give for `Cc1ccc2c(c1)N[C@H](c1ccc(C(=O)O)cc1)c1cccn1-2` here?
The value was -66.3%.

Which “activity change, positive = activation” value does the source give for `c1ccc2c(c1)-c1nc3ccccc3cc1[C@H]2N1CCOCC1` here?
Its value is -79.9%.

How did the “activity change, positive = activation” value turn out when `Nc1cccc(OCc2nc(N)nc(N)c2-c2ccc(Cl)cc2)c1` was run?
The value was -71.1%.

With `CC1=C/C(=C(/c2ccc(O)c(C)c2)c2ccccc2C(=O)O)C=CC1=O` as the compound, how does the “activity change, positive = activation” value read?
Its value is -99.2%.

Which “activity change, positive = activation” value does the source give for `Cn1c(=O)c2[nH]c(CCCCc3nc4c([nH]3)c(=O)n(C)c(=S)n4C)nc2n(C)c1=S` here?
The value was -84.6%.
